Reference: the supplement of paper PMC10849652
Targets with a hit are over-represented here; the source holds about 8,800 in all. About 0.5% of all pairs of compound and target were hits.

Legend:
Test in all cases: log2 fold change, soluble protein after heating vs DMSO (PISA); higher = thermal stabilisation; K562 lysate, 10 uM; active = over 0.2 and 3.5 SD of the protein, either way, in both replicates (recomputed)
lapatinib = compound: CS(=O)(=O)CCNCc1ccc(-c2ccc3ncnc(Nc4ccc(OCc5cccc(F)c5)c(Cl)c4)c3c2)o1 [lapatinib]
In short: (§1)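 The values are log-two fold changes in thermal stability compared with solvent controls and come from duplicates. They were obtained by TMTpro 16plex LC-MS/MS, with channel sums equalised, on the supernatant after 21,000xg for 90 min. That supernatant came from crude K562 extract at 1 mg/mL protein treated with 10 μM compound for 30 min, heated for 3 min across 48°C-58°C, pooled and brought to 0.5% NP-40 at 4°C.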

pictilisib = compound: CS(=O)(=O)N1CCN(Cc2cc3nc(-c4cccc5[nH]ncc45)nc(N4CCOCC4)c3s2)CC1 [pictilisib]
In short: as §1

crizotinib = compound: C[C@@H](Oc1cc(-c2cnn(C3CCNCC3)c2)cnc1N)c1c(Cl)ccc(F)c1Cl [crizotinib]
In short: as §1

[1] = compound: C[C@H](C1=CC=C(C=C1)C(=O)NC2=C3C=CNC3=NC=C2)N
In short: as §1

duvelisib = compound: C[C@H](Nc1ncnc2nc[nH]c12)c1cc2cccc(Cl)c2c(=O)n1-c1ccccc1 [duvelisib]
In short: as §1

gandotinib = compound: Cc1cc(Nc2cc(CN3CCOCC3)c3nc(C)c(Cc4ccc(Cl)cc4F)n3n2)n[nH]1 [gandotinib]
In short: as §1

tozasertib = compound: Cc1cc(Nc2cc(N3CCN(C)CC3)nc(Sc3ccc(NC(=O)C4CC4)cc3)n2)n[nH]1 [tozasertib]
In short: as §1

doramapimod = compound: Cc1ccc(-n2nc(C(C)(C)C)cc2NC(=O)Nc2ccc(OCCN3CCOCC3)c3ccccc23)cc1 [doramapimod]
In short: as §1

bafetinib = compound: Cc1ccc(NC(=O)c2ccc(CN3CC[C@H](N(C)C)C3)c(C(F)(F)F)c2)cc1Nc1nccc(-c2cncnc2)n1 [bafetinib]
In short: as §1

[2] = compound: Cc1cccc(CC(=O)N2CCc3c2ccc(-c2cn(C)c4ncnc(N)c24)c3F)n1
In short: as §1

Measured: log2 fold change

OSBP2 (UniProt Q969R2)
active: [1] -0.666
inactive: lapatinib 0.003 | pictilisib 0.024 | crizotinib -0.074 | duvelisib 0.116 | gandotinib 0.194 | tozasertib -0.028 | doramapimod 0.018 | bafetinib -0.037 | [2] 0.23

NUMBL (UniProt Q9Y6R0)
inactive: lapatinib 0.01 | pictilisib 0.111 | crizotinib 0.066 | [1] 0.018 | duvelisib 0.162 | gandotinib 0.176 | tozasertib 0.036 | doramapimod 0.247 | bafetinib 0.041 | [2] 0.036

MYO1D (UniProt O94832)
inactive: lapatinib 0.014 | pictilisib -0.051 | crizotinib -0.035 | [1] 0.016 | duvelisib -0.028 | gandotinib -0.072 | tozasertib 0.01 | doramapimod 0.011 | bafetinib -0.041 | [2] -0.005

NAP1L5 (UniProt Q96NT1)
inactive: lapatinib 0.079 | pictilisib 0.017 | crizotinib 0.094 | duvelisib 0.099 | gandotinib -0.299 | tozasertib -0.016 | doramapimod -0.171 | bafetinib 0.076 | [2] -0.174
active: [1] 0.616

PBK (UniProt Q96KB5)
inactive: lapatinib -0.024 | pictilisib -0.011 | crizotinib -0.005 | [1] 0.013 | duvelisib -0.006 | gandotinib -0.066 | tozasertib -0.005 | doramapimod -0.021 | bafetinib -0.02 | [2] -0.01

OTUD7B (UniProt Q6GQQ9)
inactive: lapatinib 0.033 | pictilisib 0.025 | crizotinib -0.099 | [1] 0.006 | duvelisib -0.041 | gandotinib 0.032 | tozasertib -0.01 | doramapimod -0.012 | bafetinib -0.003 | [2] 0.003

MTHFD1L (UniProt B7ZM99)
inactive: lapatinib -0.075 | pictilisib -0.036 | crizotinib -0.036 | [1] 0.017 | duvelisib 0.026 | gandotinib -0.039 | tozasertib 0.002 | doramapimod 0.035 | bafetinib -0.054 | [2] 0.018

NFKBIE (UniProt O00221)
inactive: lapatinib 0.03 | pictilisib 0.002 | crizotinib -0.027 | [1] 0.066 | duvelisib 0.03 | gandotinib -0.02 | tozasertib 0.07 | doramapimod 0.031 | bafetinib 0.012 | [2] 0.096

MYCBP2 (UniProt O75592)
inactive: lapatinib -0.042 | pictilisib -0.026 | crizotinib -0.07 | [1] -0.028 | duvelisib 0.023 | gandotinib 0.054 | tozasertib 0.023 | doramapimod 0.016 | bafetinib -0.004 | [2] 0.114

OTC (UniProt P00480)
inactive: lapatinib -0.118 | pictilisib -0.026 | crizotinib -0.273 | duvelisib 0.159 | gandotinib -0.003 | tozasertib 0.161 | doramapimod 0.168 | bafetinib -0.412 | [2] 0.377
active: [1] -4.33

NEBL isoform 2 (UniProt O76041)
inactive: lapatinib 0.003 | pictilisib 0.044 | crizotinib 0.059 | [1] -0.135 | duvelisib -0.046 | gandotinib 0.094 | tozasertib -0.018 | doramapimod -0.018 | bafetinib 0.105 | [2] 0.073

MT-ND1 (UniProt P03886)
active: [1] -0.342
inactive: lapatinib -0.025 | pictilisib -0.03 | crizotinib -0.062 | duvelisib -0.052 | gandotinib 0.061 | tozasertib -0.074 | doramapimod 0.041 | bafetinib 0.022 | [2] 0.007

MYD88 isoform 6 (UniProt Q99836)
inactive: lapatinib 0.014 | pictilisib -0.006 | crizotinib -0.007 | [1] -0.032 | duvelisib 0.03 | gandotinib -0.009 | tozasertib 0.068 | doramapimod 0.019 | bafetinib -0.018 | [2] 0

MTFP1 (UniProt Q9UDX5)
active: [1] -0.364
inactive: lapatinib 0.026 | pictilisib 0.017 | crizotinib 0.097 | duvelisib -0.01 | gandotinib 0.059 | tozasertib 0.006 | doramapimod -0.043 | bafetinib 0.01 | [2] 0.067

MSH2 (UniProt P43246)
inactive: lapatinib -0.005 | pictilisib -0.003 | crizotinib -0.04 | [1] 0.028 | duvelisib -0.001 | gandotinib -0.068 | tozasertib 0.002 | doramapimod 0.013 | bafetinib -0.026 | [2] 0.002

NIT2 (UniProt Q9NQR4)
inactive: lapatinib 0.002 | pictilisib -0.048 | crizotinib -0.026 | [1] -0.008 | duvelisib 0.011 | gandotinib -0.01 | tozasertib 0.002 | doramapimod -0.023 | bafetinib 0.011 | [2] -0.06

PARG (UniProt Q86W56)
inactive: lapatinib 0.017 | pictilisib -0.035 | crizotinib -0.058 | [1] 0.047 | duvelisib -0.02 | gandotinib -0.065 | tozasertib -0.033 | doramapimod 0.005 | bafetinib -0.004 | [2] -0.01

N4BP2 (UniProt Q86UW6)
Chain of UniProt Q86UW6 (Q86UW6 whole entry, looked up): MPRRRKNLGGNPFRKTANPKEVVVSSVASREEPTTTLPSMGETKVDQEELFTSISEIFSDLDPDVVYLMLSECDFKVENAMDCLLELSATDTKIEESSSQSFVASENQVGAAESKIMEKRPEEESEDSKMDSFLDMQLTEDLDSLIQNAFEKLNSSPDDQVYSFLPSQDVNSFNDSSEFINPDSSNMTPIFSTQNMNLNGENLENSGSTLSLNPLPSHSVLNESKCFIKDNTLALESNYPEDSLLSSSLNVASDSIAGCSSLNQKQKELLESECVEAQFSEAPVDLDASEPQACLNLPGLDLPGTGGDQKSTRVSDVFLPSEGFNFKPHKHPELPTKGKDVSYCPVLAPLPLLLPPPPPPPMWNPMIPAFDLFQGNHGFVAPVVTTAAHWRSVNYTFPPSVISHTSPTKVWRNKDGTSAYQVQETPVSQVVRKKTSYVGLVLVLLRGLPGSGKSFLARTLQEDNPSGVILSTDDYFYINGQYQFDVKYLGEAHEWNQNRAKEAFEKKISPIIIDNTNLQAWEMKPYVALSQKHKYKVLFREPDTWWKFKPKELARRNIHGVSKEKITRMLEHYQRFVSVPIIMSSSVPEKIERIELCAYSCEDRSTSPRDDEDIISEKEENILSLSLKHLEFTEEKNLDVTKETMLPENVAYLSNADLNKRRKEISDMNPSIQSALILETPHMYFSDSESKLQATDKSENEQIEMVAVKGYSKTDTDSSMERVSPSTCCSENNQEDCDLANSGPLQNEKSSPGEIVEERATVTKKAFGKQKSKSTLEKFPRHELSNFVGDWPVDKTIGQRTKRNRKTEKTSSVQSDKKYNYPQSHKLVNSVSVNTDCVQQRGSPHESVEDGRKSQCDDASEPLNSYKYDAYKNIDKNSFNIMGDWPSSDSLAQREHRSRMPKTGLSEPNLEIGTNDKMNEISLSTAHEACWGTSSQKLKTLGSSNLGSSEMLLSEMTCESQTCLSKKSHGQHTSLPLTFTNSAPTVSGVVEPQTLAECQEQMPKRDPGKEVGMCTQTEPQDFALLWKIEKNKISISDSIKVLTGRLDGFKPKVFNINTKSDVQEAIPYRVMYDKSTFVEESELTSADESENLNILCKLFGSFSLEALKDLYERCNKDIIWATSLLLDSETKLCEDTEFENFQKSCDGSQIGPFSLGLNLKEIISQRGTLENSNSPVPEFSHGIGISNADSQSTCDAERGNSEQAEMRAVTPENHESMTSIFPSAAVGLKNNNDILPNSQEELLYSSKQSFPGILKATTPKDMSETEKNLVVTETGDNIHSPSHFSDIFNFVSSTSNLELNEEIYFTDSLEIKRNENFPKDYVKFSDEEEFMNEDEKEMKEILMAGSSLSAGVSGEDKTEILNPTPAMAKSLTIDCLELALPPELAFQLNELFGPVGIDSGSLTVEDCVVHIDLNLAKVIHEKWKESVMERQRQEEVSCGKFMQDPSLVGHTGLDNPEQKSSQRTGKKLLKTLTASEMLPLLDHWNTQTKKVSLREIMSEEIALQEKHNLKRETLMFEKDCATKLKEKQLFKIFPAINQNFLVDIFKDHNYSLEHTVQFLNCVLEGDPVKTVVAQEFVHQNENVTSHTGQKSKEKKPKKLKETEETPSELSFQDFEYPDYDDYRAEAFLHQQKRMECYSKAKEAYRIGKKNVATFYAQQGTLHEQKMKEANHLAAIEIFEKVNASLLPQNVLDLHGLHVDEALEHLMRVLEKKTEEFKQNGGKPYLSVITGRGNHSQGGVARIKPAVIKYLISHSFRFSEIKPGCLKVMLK
active: [1] -0.236
inactive: lapatinib 0.003 | pictilisib 0.054 | crizotinib 0.002 | duvelisib 0.028 | gandotinib 0.014 | tozasertib -0.032 | doramapimod -0.015 | bafetinib -0.038 | [2] 0.149

NSUN2 (UniProt Q08J23)
Chain of UniProt Q08J23 (Q08J23 whole entry, looked up): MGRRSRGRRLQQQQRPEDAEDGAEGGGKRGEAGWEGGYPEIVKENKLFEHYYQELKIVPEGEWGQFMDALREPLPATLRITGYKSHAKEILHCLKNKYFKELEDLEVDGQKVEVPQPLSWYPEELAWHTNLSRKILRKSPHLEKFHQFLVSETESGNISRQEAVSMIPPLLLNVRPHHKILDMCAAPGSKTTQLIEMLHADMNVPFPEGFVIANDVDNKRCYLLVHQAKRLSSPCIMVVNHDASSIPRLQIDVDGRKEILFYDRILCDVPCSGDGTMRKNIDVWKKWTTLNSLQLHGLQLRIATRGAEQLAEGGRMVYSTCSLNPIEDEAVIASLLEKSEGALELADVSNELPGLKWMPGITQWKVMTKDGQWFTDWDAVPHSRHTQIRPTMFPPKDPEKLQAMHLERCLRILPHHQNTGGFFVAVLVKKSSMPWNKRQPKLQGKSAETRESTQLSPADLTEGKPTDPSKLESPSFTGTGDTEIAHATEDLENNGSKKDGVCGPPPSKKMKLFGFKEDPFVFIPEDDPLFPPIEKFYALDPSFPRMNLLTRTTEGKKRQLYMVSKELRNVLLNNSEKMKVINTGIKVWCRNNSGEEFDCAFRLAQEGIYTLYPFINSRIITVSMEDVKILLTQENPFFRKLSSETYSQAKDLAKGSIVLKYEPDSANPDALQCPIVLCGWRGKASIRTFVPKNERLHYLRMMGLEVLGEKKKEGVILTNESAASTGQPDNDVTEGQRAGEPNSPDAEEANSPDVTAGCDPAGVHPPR
inactive: lapatinib -0.009 | pictilisib -0.006 | crizotinib -0.024 | [1] 0.072 | duvelisib -0.005 | gandotinib -0.05 | tozasertib -0.011 | doramapimod -0.009 | bafetinib -0.038 | [2] -0.007

NAA35 (UniProt Q5VZE5)
inactive: lapatinib 0.009 | pictilisib 0.032 | crizotinib -0.031 | [1] 0.082 | duvelisib -0.007 | gandotinib -0.042 | tozasertib -0.003 | doramapimod 0.031 | bafetinib -0.057 | [2] -0.022

NUP205 (UniProt Q92621)
inactive: lapatinib -0.03 | pictilisib -0.041 | crizotinib -0.1 | [1] -0.047 | duvelisib -0.008 | gandotinib -0.143 | tozasertib 0.015 | doramapimod 0.043 | bafetinib -0.089 | [2] 0.031

MTCH2 (UniProt Q9Y6C9)
Chain of UniProt Q9Y6C9 (Q9Y6C9 whole entry, looked up): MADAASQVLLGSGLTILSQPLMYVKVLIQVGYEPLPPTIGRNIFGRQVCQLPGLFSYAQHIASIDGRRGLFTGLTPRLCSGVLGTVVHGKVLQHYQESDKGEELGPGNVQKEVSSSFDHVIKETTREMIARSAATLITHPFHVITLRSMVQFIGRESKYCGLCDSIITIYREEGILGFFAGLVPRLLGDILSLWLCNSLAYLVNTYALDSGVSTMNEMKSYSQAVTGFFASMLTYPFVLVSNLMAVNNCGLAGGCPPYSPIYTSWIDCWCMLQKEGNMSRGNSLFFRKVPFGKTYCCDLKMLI
inactive: lapatinib -0.023 | pictilisib -0.018 | crizotinib -0.059 | [1] -0.144 | duvelisib -0.011 | gandotinib 0.142 | tozasertib -0.028 | doramapimod 0.024 | bafetinib -0.04 | [2] 0.022

OAT (UniProt P04181)
Chain of UniProt P04181 (P04181 whole entry, looked up): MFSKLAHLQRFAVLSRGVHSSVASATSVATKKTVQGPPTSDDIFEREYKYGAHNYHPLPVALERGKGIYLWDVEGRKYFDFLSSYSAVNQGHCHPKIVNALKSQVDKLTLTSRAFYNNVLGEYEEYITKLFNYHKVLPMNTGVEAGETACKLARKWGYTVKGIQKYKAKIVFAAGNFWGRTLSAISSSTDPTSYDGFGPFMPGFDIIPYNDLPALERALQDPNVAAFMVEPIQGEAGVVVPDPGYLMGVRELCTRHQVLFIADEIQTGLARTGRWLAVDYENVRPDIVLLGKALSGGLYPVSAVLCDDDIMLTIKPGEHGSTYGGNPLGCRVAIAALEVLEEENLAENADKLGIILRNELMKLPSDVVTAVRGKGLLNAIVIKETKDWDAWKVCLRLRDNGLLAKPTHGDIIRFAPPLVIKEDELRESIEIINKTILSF
inactive: lapatinib -0.02 | pictilisib 0.021 | crizotinib -0.034 | [1] -0.066 | duvelisib -0.025 | gandotinib 0.063 | tozasertib 0.01 | doramapimod -0.029 | bafetinib 0 | [2] 0.044

NTMT1 (UniProt S4R338)
inactive: lapatinib 0.082

MTHFD1 (UniProt V9GZ32)
inactive: lapatinib -0.067

NFAT5 isoform 5 (UniProt O94916)
Chain of UniProt O94916 (O94916 whole entry, looked up): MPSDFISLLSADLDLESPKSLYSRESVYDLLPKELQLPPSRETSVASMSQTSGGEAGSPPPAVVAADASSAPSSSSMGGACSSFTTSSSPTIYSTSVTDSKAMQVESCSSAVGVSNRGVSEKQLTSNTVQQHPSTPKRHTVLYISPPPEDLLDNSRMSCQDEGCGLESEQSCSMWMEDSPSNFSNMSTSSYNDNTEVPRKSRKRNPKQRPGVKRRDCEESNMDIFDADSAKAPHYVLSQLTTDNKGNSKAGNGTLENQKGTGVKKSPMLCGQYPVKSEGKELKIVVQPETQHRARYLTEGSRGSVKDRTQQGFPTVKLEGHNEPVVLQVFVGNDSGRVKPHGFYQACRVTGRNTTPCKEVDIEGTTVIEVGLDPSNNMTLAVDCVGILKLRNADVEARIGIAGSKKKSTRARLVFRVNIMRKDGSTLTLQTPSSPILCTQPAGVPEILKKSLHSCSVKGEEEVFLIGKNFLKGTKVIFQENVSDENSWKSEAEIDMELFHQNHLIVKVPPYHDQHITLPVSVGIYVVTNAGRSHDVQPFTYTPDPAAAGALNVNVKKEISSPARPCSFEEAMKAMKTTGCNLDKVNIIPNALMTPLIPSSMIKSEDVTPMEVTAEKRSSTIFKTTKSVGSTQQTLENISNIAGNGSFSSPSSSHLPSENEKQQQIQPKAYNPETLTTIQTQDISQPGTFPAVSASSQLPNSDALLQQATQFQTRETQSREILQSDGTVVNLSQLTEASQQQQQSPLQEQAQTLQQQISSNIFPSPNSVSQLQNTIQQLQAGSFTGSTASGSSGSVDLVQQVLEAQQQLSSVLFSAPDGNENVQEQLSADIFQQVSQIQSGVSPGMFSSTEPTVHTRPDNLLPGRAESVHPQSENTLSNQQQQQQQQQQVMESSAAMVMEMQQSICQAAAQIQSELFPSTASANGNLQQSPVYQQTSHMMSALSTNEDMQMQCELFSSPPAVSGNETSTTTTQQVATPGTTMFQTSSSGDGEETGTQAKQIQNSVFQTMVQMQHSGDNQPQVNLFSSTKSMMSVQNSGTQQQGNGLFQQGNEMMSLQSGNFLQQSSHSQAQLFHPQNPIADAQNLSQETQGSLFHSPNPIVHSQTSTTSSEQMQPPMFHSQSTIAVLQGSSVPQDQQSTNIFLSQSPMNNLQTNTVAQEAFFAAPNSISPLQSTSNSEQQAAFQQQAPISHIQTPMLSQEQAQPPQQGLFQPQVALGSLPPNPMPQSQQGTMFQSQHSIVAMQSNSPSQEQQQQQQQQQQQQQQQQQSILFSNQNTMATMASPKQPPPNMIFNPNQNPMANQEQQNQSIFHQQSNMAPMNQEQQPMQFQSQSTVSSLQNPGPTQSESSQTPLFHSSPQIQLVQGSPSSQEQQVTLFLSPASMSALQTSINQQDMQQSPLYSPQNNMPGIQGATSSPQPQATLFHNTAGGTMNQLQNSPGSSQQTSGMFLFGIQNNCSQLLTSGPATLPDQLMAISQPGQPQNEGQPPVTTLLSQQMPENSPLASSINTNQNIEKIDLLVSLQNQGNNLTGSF
inactive: lapatinib 0.033 | pictilisib -0.002 | crizotinib 0.053 | [1] -0.053 | duvelisib -0.041 | gandotinib 0.045 | tozasertib -0.039 | doramapimod 0.007 | bafetinib -0.041 | [2] 0.008

OGFR (UniProt Q9NZT2)
inactive: lapatinib 0.014 | pictilisib -0.012 | crizotinib 0.052 | [1] 0.128 | duvelisib -0.008 | gandotinib -0.062 | tozasertib -0.043 | doramapimod -0.012 | bafetinib 0.043 | [2] -0.037

MTHFD1, A0A384N5Y3
inactive: lapatinib -0.008 | pictilisib -0.003 | crizotinib -0.064 | [1] 0.04 | duvelisib 0.015 | gandotinib -0.087 | tozasertib 0.028 | doramapimod 0.043 | bafetinib -0.041 | [2] -0.025

NAA38 isoform 2 (UniProt Q9BRA0)
Chain of UniProt Q9BRA0 (Q9BRA0 whole entry, looked up): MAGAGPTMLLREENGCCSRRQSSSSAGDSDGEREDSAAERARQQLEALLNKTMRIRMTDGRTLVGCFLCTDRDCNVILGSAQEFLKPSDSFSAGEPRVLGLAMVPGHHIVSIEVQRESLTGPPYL
active: [1] -0.382 | [2] 0.244
inactive: lapatinib -0.028 | pictilisib -0.018 | crizotinib 0.001 | duvelisib -0.016 | gandotinib 0.202 | tozasertib 0.062 | doramapimod -0.088 | bafetinib -0.041

NOC2L (UniProt Q9Y3T9)
inactive: lapatinib -0.049 | pictilisib -0.012 | crizotinib -0.077 | [1] -0.004 | duvelisib -0.074 | gandotinib -0.037 | tozasertib -0.015 | doramapimod 0.03 | bafetinib -0.137 | [2] 0.09

NFATC2 (UniProt Q13469)
inactive: lapatinib -0.003 | pictilisib 0.03 | crizotinib -0.021 | [1] 0.085 | duvelisib -0.017 | gandotinib 0.133 | tozasertib 0 | doramapimod 0.059 | bafetinib -0.02 | [2] 0.117
